Screening data deposited in PubChem BioAssay by National Center for Advancing Translational Sciences (NCATS).
TDP1 cell CPT – growth inhibition of DT40 Tdp1-/-;hTDP1 cells with camptothecin (screen for TDP1 inhibitors) | chicken DT40 Tdp1-/-;hTDP1 cells + 20 nM CPT, ATP luminescence, 48 h | Potency, µM (top dose mostly 46.2 µM), actives largely listed as inhibitors | 12% of 420,000 active; note: nearly all actives have a fitted effect of over 55% in size
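Cell growth measured by CellTiter-Glo luminescence after a minimum 48 h, 37 C compound exposure with 20 nM CPT in Tdp1-knockout DT40 cells stably expressing hTDP1, seeded 400/well; qHTS titration format.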
DT40 TDP1 no CPT – qHTS for Inhibitors of human tyrosyl-DNA phosphodiesterase 1 (TDP1): qHTS in cells in absence of CPT; DT40 Tdp1-/- hTDP1 cells, no CPT, ATP luminescence, 48 h; 15% of 420,000 active; Potency, µM (series often up to 46.2 µM), usual class: inhibitors; AID 686978, 2013; note: nearly all actives have a fitted effect of over 55% in size
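Luminescent ATP content (CellTiter-Glo) served as the growth readout. Knockout chicken DT40 cells expressing human TDP1 were exposed to compounds without camptothecin for a minimum 48 hr at 37 °C.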
IL-1B inflam inh – blocks inflammasome-driven IL-1 beta release; THP-1 LPS/ATP IL-1B secretion, AlphaLISA, 16 h; active compounds read low; AID 743279; activity change, % at 57.5 µM; 4.7% of 360,000 active; in the data active = activity change below about -50%; inconclusive = mostly about -30% to -49%
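Secreted IL-1B measured by AlphaLISA bead assay after 16 h compound exposure of THP-1 cells; compounds (final up to 57.5 uM) added 1 h before LPS (250 ng/mL) and ATP (1.25 mM) stimulation; lower signal means less secretion.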
HT1080 IDH1KD tx – kills HT-1080 cells with IDH1 knockdown | HT-1080 IDH1 knockdown viability, ATP luminescence, 48 h | Potency, µM (highest dose often 46.1 µM), most hits filed as cytotoxic | 2% of 360,000 active | AID 686971
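After a 2 h attachment period, IDH1KD HT-1080 cells took pin-transferred compound for 48 h at 37 °C; ATP-based luminescence after 10 min room-temperature reagent incubation reported viability.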
ELG1 repair inh – inhibitors of ELG1-dependent DNA repair in HEK293T cells; HEK293T ELG1-luciferase reporter, luminescence, 16 h; DNA damage induced by 5-fluorouridine; Potency, µM (doses to about 46.1 µM), actives largely listed as inhibitors; 2.3% of 330,000 active; note: nearly all actives have a fitted effect of over 55% in size
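Overnight (16 hr) co-exposure of 2,000 cells/well to 5-fluorouridine and compound at 37 °C preceded detection. Luciferase was quantified via ONE-Glo luminescence; loss of signal denotes inhibition.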
HT1080NT lethal – kills 2HG-producing HT-1080-NT fibrosarcoma cells. HT-1080-NT fibrosarcoma viability, CellTiter-Glo ATP luminescence, 48 h. Potency, µM (titrated, usually from 46.1 µM), actives largely listed as cytotoxic. 1.6% of 360,000 active. AID 686970;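 note: NT is the 2HG producing partner of a matched IDH1 knockdown line; nearly all actives have a fitted effect of over 55% in size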
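750 cells/well, RPMI + 5% FBS; 2 h settle, compound pin-transfer, 48 h at 37 degrees C. CellTiter-Glo 10 min RT, luminescence. Normalized to DMSO and media-only wells.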
Each line names hits and unclear results; the compound was inactive in the other large screens; ! = not confirmed by another sample. Most compounds without a hit are left out; they make up all but 19% or so of the library. Unless noted, calls come from the whole dose curve; as a rule, active = well fitted curve in the direction sought with a large enough effect; inconclusive = small, poorly fitted or top-dose-only effect, or another doubt; inactive = no such curve, though single readings can be large; an effect the other way counts as inactive or inconclusive.

CC(=O)NS(=O)(=O)c1ccc(NC(=O)c2cc(-c3cccs3)nc3ccccc23)cc1	none
COc1cc(CCNc2ccc3nnc(-c4ccccc4)n3n2)cc(OC)c1OC	TDP1 cell CPT 16µM, DT40 TDP1 no CPT 10µM
Cc1ccc(Cc2c(-c3ccc(F)cc3)nc3cc(C)ccn23)cc1	TDP1 cell CPT inconclusive, DT40 TDP1 no CPT 16µM (no result: ELG1 repair inh)
O=C(c1cc2ccccc2oc1=O)N(Cc1ccco1)Cc1cccs1	TDP1 cell CPT 21µM, DT40 TDP1 no CPT inconclusive
O=C1NCCN1Cc1cccc(Cl)c1	none
O=C(c1cc(COc2ccc(F)cc2F)on1)N1CC2C[C@@H]3CC1C[C@H](C2)C3	TDP1 cell CPT 6.5µM, DT40 TDP1 no CPT 2.6µM, IL-1B inflam inh -98, ELG1 repair inh inconclusive
O=c1[nH]cnc2[nH]cc(CN3CCCCC3)c12	none (no result: IL-1B inflam inh, HT1080 IDH1KD tx, ELG1 repair inh, HT1080NT lethal)
Cc1cccc(NC(=O)C(=O)NCC2CCCN2S(=O)(=O)c2ccccc2)c1 (stereo not given)	TDP1 cell CPT 15µM, DT40 TDP1 no CPT 10µM
CC/C(=N\NS(=O)(=O)c1ccc(C)cc1)c1ccco1	none
O=C1c2cc(S(=O)(=O)N3CCOCC3)ccc2-c2ccc(S(=O)(=O)N3CCOCC3)cc21	none (no result: IL-1B inflam inh, HT1080 IDH1KD tx, ELG1 repair inh, HT1080NT lethal)
O=C(/C=C/[C@H]1O[C@@H](n2ccc(=O)[nH]c2=O)[C@H](O)[C@@H]1O)NCc1cccs1	none (no result: ELG1 repair inh)
COc1cc(OC)c(OC)cc1CCC(C)NCCC(c1ccccc1)c1ccccc1 (stereo not given)	TDP1 cell CPT 6.5µM, DT40 TDP1 no CPT 5.8µM, IL-1B inflam inh -65, HT1080 IDH1KD tx inconclusive, ELG1 repair inh inconclusive, HT1080NT lethal inconclusive
CC1(C)CC(NC(=O)C2CCN(S(=O)(=O)c3ccccc3C(F)(F)F)CC2)CC(C)(C)N1	none
CCOC(=O)CSc1nc2ccccc2c(=O)n1CC1COc2ccccc2O1 (stereo not given)	TDP1 cell CPT inconclusive, DT40 TDP1 no CPT 18.4µM
CN(C)c1ccc(C2C3=C(CCCC3=O)OC3=C2C(=O)CCC3)cc1	none
COc1cc2c(cc1OC)C(C)N(C(=O)c1ccc(Br)o1)CC2 (stereo not given)	TDP1 cell CPT inconclusive, DT40 TDP1 no CPT 16µM, ELG1 repair inh inconclusive
COc1cccc(CC(NC(C)=O)C(=O)NC2CCN(S(=O)(=O)c3ccc(NC(C)=O)cc3)CC2)c1 (stereo not given)	none
Cn1c(CO)cnc1SCc1ccc(F)cc1	none
O=C(CSc1oc(-c2ccco2)nc1S(=O)(=O)c1ccc(Cl)cc1)Nc1ccc(F)cc1	none (no result: IL-1B inflam inh, HT1080 IDH1KD tx, ELG1 repair inh, HT1080NT lethal)
COc1cccc(-n2c(SCC(=O)N3CCc4ccccc43)nc3c([nH]c4ccccc43)c2=O)c1	TDP1 cell CPT 7.31µM, DT40 TDP1 no CPT 10.3µM (no result: IL-1B inflam inh, HT1080 IDH1KD tx, ELG1 repair inh, HT1080NT lethal)
O=C(COC(=O)c1ccccc1C(=O)c1ccc(Cl)cc1)NCCc1ccccc1	TDP1 cell CPT inconclusive, DT40 TDP1 no CPT inconclusive, ELG1 repair inh inconclusive
C=C(c1ccc(O)cc1)c1ccc(O)cc1	DT40 TDP1 no CPT inconclusive, IL-1B inflam inh -59, HT1080 IDH1KD tx inconclusive
NC(=O)c1c(NC(=O)C2COc3ccccc3O2)sc2c1CCN(Cc1ccccc1)C2 (stereo not given)	HT1080NT lethal inconclusive
COc1cc(OC)cc(-c2c(-c3cccs3)c3cc(-c4ccc(N(C)C)nc4)ccc3n2C)c1	TDP1 cell CPT 23µM, DT40 TDP1 no CPT 21µM
CCCn1c2ccccc2c2cnn(CC(=O)NC3CCN(Cc4ccccc4)CC3)c(=O)c21	TDP1 cell CPT 16µM, DT40 TDP1 no CPT inconclusive, IL-1B inflam inh inconclusive
